Measurements published in PubChem BioAssay (NCI).
This is part of a sample that, as a whole, favours compounds with a hit. Of some 79,000 tested, about 15% had one in any assay. Calls of active or inactive are those of the source. Cut-off read from the data, not from the text of the source: active = growth inhibition above about 70%; inactive = the rest.

What was measured:
[1] = NCI Yeast Anticancer Drug Screen. Data for the rad52 strain (AID 147);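 note: 0% = growth of vehicle-treated control cultures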; settings: S. cerevisiae rad52 mutant growth inhibition, active compounds read high
Method in brief: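 DNA repair-defective yeast; compound exposure; growth scored against vehicle controls.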

[2] = NCI Yeast Anticancer Drug Screen. Data for the wt1 strain (AID 149);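 note: 0% = growth of vehicle-treated wt1 cultures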; settings: S. cerevisiae wt1 strain (SPY 50644) growth inhibition, active compounds read high
Method in brief: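 Compounds are added to wt1 yeast cultures. Growth is then measured. Inhibition is expressed relative to vehicle-treated controls.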

[3] = NCI Yeast Anticancer Drug Screen. Data for the rad50 strain (AID 155);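 note: 0% = growth of vehicle-only cultures of the same strain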; settings: S. cerevisiae rad50 strain growth inhibition, active compounds read high
Method in brief: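 Inhibition values express reduced yeast growth in compound-treated cultures relative to vehicle-treated controls.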

[4] = NCI Yeast Anticancer Drug Screen. Data for the mec2-1 strain (AID 157); settings: S. cerevisiae mec2-1 strain, active compounds read high
Method in brief: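 Growth inhibition is read against vehicle-treated controls after compound exposure of the mec2-1 yeast strain, which is defective in DNA damage repair or cell cycle control.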

[5] = NCI Yeast Anticancer Drug Screen. Data for the sgs1 mgt1 strain (AID 161);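 note: 0% = growth of cultures given vehicle only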; settings: S. cerevisiae sgs1 mgt1 strain, active compounds read high
Method in brief: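 Yeast cells carrying a defined DNA-repair defect were exposed to test compounds. Growth inhibition was measured relative to vehicle-treated controls.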

[6] = NCI Yeast Anticancer Drug Screen. Data for the CLN2oe strain (AID 163);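 note: 0% = growth of vehicle-only control cultures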; settings: S. cerevisiae CLN2oe strain, active compounds read high
Method in brief: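 Compound-treated yeast; growth vs vehicle ctrl = % inhibition. Genetically altered strain (cell-cycle control).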

[7] = NCI Yeast Anticancer Drug Screen. Data for the cln2 rad14 strain (AID 165);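 note: 0% = growth equal to vehicle treated cultures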; settings: S. cerevisiae cln2 rad14 strain, active compounds read high
Method in brief: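 Growth inhibition, relative to vehicle-treated controls, is the read-out. The test organism is a yeast strain with defined genetic alterations, cln2 rad14.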

[8] = NCI Yeast Anticancer Drug Screen. Data for the bub3 strain (AID 167); settings: S. cerevisiae bub3 mutant strain, active compounds read high
Method in brief: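 Steps: expose the mutant yeast strain to compound; grow alongside vehicle-treated cultures; measure growth; express inhibition against the vehicle cultures.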

[9] = NCI Yeast Anticancer Drug Screen. Data for the wt2 strain (AID 169);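 note: 0% = growth of vehicle-treated yeast cultures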; settings: S. cerevisiae wt2 strain growth inhibition, active compounds read high
Method in brief: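 Compound exposure of yeast; growth compared with vehicle controls; inhibition reported.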

[10] = NCI Yeast Anticancer Drug Screen. Data for the mlh1 strain (AID 171);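 note: 0% = growth of vehicle-treated control cultures of the same strain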; settings: S. cerevisiae mlh1 strain growth inhibition, active compounds read high
Method in brief: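 Compounds are applied to a genetically altered yeast strain, and its growth is compared with that of vehicle-treated cultures to give percent inhibition.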

[11] = NCI Yeast Anticancer Drug Screen. Data for the mlh1 rad18 strain (AID 175); settings: S. cerevisiae mlh1 rad18 strain growth inhibition, active compounds read high
Method in brief: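 Cells of a genetically altered yeast strain, deficient in DNA damage repair, were treated with compound. Their growth was then compared with that of vehicle-treated cultures to give inhibition.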

[12] = NCI Yeast Anticancer Drug Screen. Data for the rad18 strain (AID 177); settings: S. cerevisiae rad18 mutant growth inhibition, active compounds read high
Method in brief: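 Compounds are applied to a repair-deficient yeast strain, and growth is compared with that of vehicle-treated cultures to give percent inhibition.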

[13] = NCI Yeast Anticancer Drug Screen. Data for the rad14 strain (AID 159);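 note: 0% = growth of vehicle-treated control cultures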; settings: S. cerevisiae rad14 strain growth inhibition, active compounds read high
Method in brief: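 A mutant yeast strain defective in DNA damage repair is treated with compound; inhibition of its growth is scored against untreated, vehicle-exposed cultures.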

[14] = NCI Yeast Anticancer Drug Screen. Data for the sgs1 strain (AID 173);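 note: 0% = growth of vehicle-only control cultures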; settings: S. cerevisiae sgs1 mutant, active compounds read high
Method in brief: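 Compounds applied to genetically altered yeast; growth compared with vehicle-treated cultures to give % inhibition.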

[15] = at 5.0 µM (retest, dose inferred, filed as 0.5)
[16] = at 50.0 µM (retest, dose inferred, filed as 5.0)

Measured: growth inhibition

CC(C)c1[nH]nc(C(N)=O)c1N=NN(C)C
inactive: [1]; at 1.2 µM 3% | [1]; at 3.7 µM 4% | [1]; at 11.0 µM 40% | [2]; at 1.2 µM -5% | [2]; at 3.7 µM -4% | [2]; at 11.0 µM -8% | [2]; at 33.0 µM -7% | [2]; at 100.0 µM -1% | [3]; at 1.2 µM -5% | [3]; at 3.7 µM 3% | [3]; [15] -90% | [3]; at 11.0 µM 33% | [4]; at 1.2 µM 1% | [4]; at 3.7 µM -1% | [4]; [15] -46% | [4]; at 11.0 µM -10% | [4]; at 33.0 µM 4% | [4]; [16] -16% | [4]; at 50.0 µM 24.4% | [4]; at 100.0 µM 61% | [5]; [15] -47% | [5]; [16] 24% | [5]; at 50.0 µM 28.9% | [6]; at 1.2 µM -3% | [6]; at 3.7 µM -5% | [6]; at 11.0 µM -2% | [6]; at 33.0 µM -5% | [6]; at 100.0 µM 6% | [7]; [15] -55% | [7]; [16] -43% | [7]; at 50.0 µM 5.65% | [8]; at 1.2 µM -17% | [8]; at 3.7 µM -5% | [8]; [15] -63% | [8]; at 11.0 µM -5% | [8]; at 33.0 µM -14% | [8]; [16] -87% | [8]; at 50.0 µM -4% | [8]; at 100.0 µM -2% | [9]; at 1.2 µM -2% | [9]; at 3.7 µM -1% | [9]; at 11.0 µM -2% | [9]; at 33.0 µM -8% | [9]; at 100.0 µM 4% | [10]; at 1.2 µM 4% | [10]; at 3.7 µM -8% | [10]; at 11.0 µM -2% | [10]; at 33.0 µM -3% | [10]; at 100.0 µM 4% | [11]; [15] -101% | [11]; [16] 24% | [11]; at 50.0 µM 58.1% | [12]; at 1.2 µM 3% | [12]; at 3.7 µM 12% | [12]; at 11.0 µM 39%
active: [1]; at 33.0 µM 87% | [1]; at 100.0 µM 95% | [3]; at 33.0 µM 81% | [3]; [16] 83% | [3]; at 50.0 µM 91.5% | [3]; at 100.0 µM 93% | [12]; at 33.0 µM 80% | [12]; at 100.0 µM 94%

Cc1ccccc1NC(=O)Cc1csc(N/N=C2\NC(=O)/C(=C/c3cccc([N+](=O)[O-])c3)S2)n1
inactive: [1]; at 1.2 µM 2% | [1]; at 3.7 µM 5% | [1]; at 11.0 µM 13% | [1]; at 33.0 µM 24% | [1]; at 100.0 µM 49% | [2]; at 1.2 µM 3% | [2]; at 3.7 µM 6% | [2]; at 11.0 µM 4% | [2]; at 33.0 µM 11% | [2]; at 100.0 µM 26% | [3]; at 1.2 µM -4% | [3]; at 3.7 µM -11% | [3]; [15] 8% | [3]; at 11.0 µM -6% | [3]; at 33.0 µM 24% | [3]; [16] 10% | [3]; at 50.0 µM 64.1% | [3]; at 100.0 µM 50% | [4]; at 1.2 µM 4% | [4]; at 3.7 µM 2% | [4]; [15] 8% | [4]; at 11.0 µM 5% | [4]; at 33.0 µM 12% | [4]; [16] 13% | [4]; at 50.0 µM 32.1% | [4]; at 100.0 µM 23% | [13]; at 1.2 µM 4% | [13]; at 3.7 µM 2% | [13]; at 11.0 µM 8% | [13]; at 33.0 µM 16% | [13]; at 100.0 µM 22% | [5]; [15] -1% | [5]; [16] 22% | [6]; at 1.2 µM 0% | [6]; at 3.7 µM 0% | [6]; at 11.0 µM -4% | [6]; at 33.0 µM 1% | [6]; at 100.0 µM 17% | [7]; [15] -16% | [7]; [16] 28% | [7]; at 50.0 µM 21.6% | [8]; at 1.2 µM -1% | [8]; at 3.7 µM -1% | [8]; [15] -25% | [8]; at 11.0 µM 0% | [8]; at 33.0 µM 15% | [8]; [16] 69% | [8]; at 50.0 µM 66.2% | [8]; at 100.0 µM 32% | [9]; at 1.2 µM 2% | [9]; at 3.7 µM 3% | [9]; at 11.0 µM 5% | [9]; at 33.0 µM 17% | [9]; at 100.0 µM 46% | [10]; at 1.2 µM 1% | [10]; at 3.7 µM 4% | [10]; at 11.0 µM 6% | [10]; at 33.0 µM 20% | [10]; at 100.0 µM 51% | [14]; at 1.2 µM 5% | [14]; at 3.7 µM 6% | [14]; at 11.0 µM 8% | [14]; at 33.0 µM 40% | [11]; [15] 13% | [11]; [16] 42% | [11]; at 50.0 µM 60.5% | [12]; at 1.2 µM -2% | [12]; at 3.7 µM -3% | [12]; at 11.0 µM 6% | [12]; at 33.0 µM 32% | [12]; at 100.0 µM 59%
active: [5]; at 50.0 µM 79% | [14]; at 100.0 µM 70%

CCOC(=O)c1csc(Br)n1
inactive: [1]; at 1.2 µM -2% | [1]; at 3.7 µM -3% | [1]; at 11.0 µM -7% | [1]; at 33.0 µM -5% | [1]; at 100.0 µM -9% | [2]; at 1.2 µM 3% | [2]; at 3.7 µM -3% | [2]; at 11.0 µM -3% | [2]; at 33.0 µM -3% | [2]; at 100.0 µM -5% | [3]; at 1.2 µM -5% | [3]; at 3.7 µM 1% | [3]; [15] -4% | [3]; at 11.0 µM 0% | [3]; at 33.0 µM -1% | [3]; [16] -3% | [3]; at 100.0 µM -12% | [4]; at 1.2 µM -7% | [4]; at 3.7 µM -2% | [4]; [15] -16% | [4]; at 11.0 µM -3% | [4]; at 33.0 µM -5% | [4]; [16] -7% | [4]; at 100.0 µM -3% | [13]; at 1.2 µM 0% | [13]; at 3.7 µM 2% | [13]; at 11.0 µM -2% | [13]; at 33.0 µM -4% | [13]; at 100.0 µM -8% | [5]; [15] -18% | [5]; [16] -6% | [6]; at 1.2 µM -2% | [6]; at 3.7 µM -5% | [6]; at 11.0 µM 0% | [6]; at 33.0 µM 0% | [6]; at 100.0 µM -4% | [8]; at 1.2 µM -5% | [8]; at 3.7 µM -4% | [8]; [15] -11% | [8]; at 11.0 µM -6% | [8]; at 33.0 µM -6% | [8]; [16] -7% | [8]; at 100.0 µM -14% | [10]; at 1.2 µM 3% | [10]; at 3.7 µM -7% | [10]; at 11.0 µM 0% | [10]; at 33.0 µM 3% | [10]; at 100.0 µM 0% | [14]; at 1.2 µM -2% | [14]; at 3.7 µM -2% | [14]; at 11.0 µM -1% | [14]; at 33.0 µM -3% | [14]; at 100.0 µM -6% | [11]; [15] -16% | [11]; [16] -18% | [12]; at 1.2 µM -1% | [12]; at 3.7 µM -3% | [12]; at 11.0 µM 1% | [12]; at 33.0 µM -4% | [12]; at 100.0 µM -14%
active: [3]; at 50.0 µM 98.6% | [4]; at 50.0 µM 99.5% | [5]; at 50.0 µM 97.8% | [8]; at 50.0 µM 99% | [11]; at 50.0 µM 78.3%
